Source: PubChem BioAssay AID602413 (Johns Hopkins Ion Channel Center, 2012)
About 150 (12%) of roughly 1,200 compounds were called active.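 How the source made its calls: active means ratio at least 3 SD above the weak peptide control, stable starting fluorescence, no direct agonism earlier; inactive means the rest.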 This excerpt belongs to a sample that is enriched for actives.

Target: Mas-related G-protein coupled receptor member X1 (Homo sapiens) (UniProt Q96LB2)
Assay: allosteric enhancers of human MrgX1 signaling – HEK293 cells, Fluo-4 calcium flux, confirmation (AID 602413);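 further: compound followed by low BAM8-22 agonist challenge near EC20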
Details: MrgX1-HEK293, Fluo-4 calcium fluorescence, FDSS; at 10 µM; active compounds read high

Mas-related G-protein coupled receptor member X1 (Homo sapiens), sequence (Q96LB2 whole entry, looked up): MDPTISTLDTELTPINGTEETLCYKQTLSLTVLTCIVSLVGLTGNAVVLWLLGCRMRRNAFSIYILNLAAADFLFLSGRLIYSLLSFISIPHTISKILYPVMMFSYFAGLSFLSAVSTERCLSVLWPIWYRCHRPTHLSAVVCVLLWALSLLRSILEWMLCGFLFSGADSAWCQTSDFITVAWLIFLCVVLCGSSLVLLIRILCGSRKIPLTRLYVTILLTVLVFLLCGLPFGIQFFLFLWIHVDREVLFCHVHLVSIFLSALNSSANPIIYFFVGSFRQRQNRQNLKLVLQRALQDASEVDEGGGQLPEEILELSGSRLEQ

Row | SMILES | activation (ratio percentage)
1 | C=CCN1C(=O)C2(C(C(=O)OCC)=C(N)Oc3c2c(=O)oc2ccccc32)c2ccccc21 (stereo unspecified) | 29.5% (active)
